# According to PubChem BioAssay AID624202 (National Center for Advancing Translational Sciences (NCATS), 2012):
# About 4,000 (1.1%) of roughly 380,000 compounds were called active. Roughly 3% stayed inconclusive and do not appear here. The full list was thinned out, with actives kept by preference. A number with no mark means an inactive call. Calls come from the whole dose curve; as a rule, active = well fitted activation curve with a large enough effect; inconclusive = small, poorly fitted or top-dose-only effect; inactive = no such curve, though single readings can be large or run the other way.
# Test: qHTS Assay to Identify Small Molecule Activators of BRCA1 Expression; note: nearly all actives have a fitted effect of over 80% in size
# Conditions: MCF7-BRCA1-FFLuc reporter, luminescence, 48 h; series mostly up to 46.1 µM; activation: at the top concentration
# Method in brief: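 48 h compound treatment of MCF7-BRCA1-FFLuc cells (phenol-red free MEM, 37 °C), then 15 min with luciferase substrate and luminescence imaging.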
# Potency is the fitted concentration of half-maximal effect.
SMILES,activation [%],Potency
O=C(Nc1ccc2ccccc2c1)Nc1ccc2snnc2c1,-70.4,–
CCC(=O)Nc1ccc(C(=O)Nc2cc(C)on2)cc1,78.7,–
O=C(c1cccs1)N1CCCC(c2nc(-c3ccc(F)cc3)no2)C1 (stereo unspecified),78.6,–
COc1cccc(NC(=O)CSc2cc(=O)n(C)c3ccc(Cl)cc23)c1,13.2,–
Cn1c(CCN2CCN(c3ccccn3)CC2)nc2cc(NS(=O)(=O)c3ccc(F)cc3)ccc21,-8.24,–
CC(Nc1ccc(-c2nc(-c3ccco3)no2)cc1[N+](=O)[O-])c1ccccc1 (stereo unspecified),0,–
Cc1ccc(C)c(N2CCN(C(=O)CCc3c(C)nc4c(c3C)c(=O)n(C)c(=O)n4C)CC2)c1,-8.22,–
Cc1ccc2nc(-c3cccc(Br)c3)cc(C(=O)Nn3cnnc3)c2c1,–,10 µM (active)
Cc1cccc(NC(=O)Cc2ccc(Br)cc2)n1,–,8.91 µM (active)
O=C(NCCC1=CCCCC1)c1ccc(Cl)c([N+](=O)[O-])c1,–,7.94 µM (active)
COc1cccc(CNC(=O)C(NS(=O)(=O)c2ccc3nc(C)sc3c2)C(C)C)c1 (stereo unspecified),11.8,–
O=C(NCCCn1ccnc1)c1cc2c(s1)CCCC2,0.602,–
O=C(Nc1ccc2c(c1)OCCO2)C1CCCC1,51.4,–
CC(=O)c1cc(C#N)c(SCC(=O)Nc2nccs2)nc1C,–,2 µM (active)
S=C(NCc1ccco1)Nc1ccc2c(c1)OCCO2,39.2,–
CCN(CC)S(=O)(=O)c1ccc2c(c1)nc(CN(C)C(=O)Nc1ccc(Cl)cc1)n2C,2.05,–
O=C(CN1CCCCCC1)Nc1ccc(Br)cc1Br,–,5.62 µM (active)
OCCNc1ncnc2oc(-c3ccco3)c(-c3ccco3)c12,-32.8,–
O=C(CCNC(=O)c1ccccc1)NN=Cc1ccc(Br)o1,-7.6,–
Cc1cc2c(cc1S(=O)(=O)CCC(=O)Nc1ccc(OC(F)(F)F)cc1)OCC(=O)N2,6.63,–
COc1ccc(CCn2c3c(c(=O)[nH]c2=S)CN(C(C)C)CN3)cc1OC,-12.2,–
COc1ccc(NC(=O)Nc2ccc3nsnc3c2)cc1,–,2.51 µM (active)

SMILES,activation [%],Potency
O=C(NCCC1=CCCCC1)c1ccc2c(c1)N(Cc1ccccc1F)C(=O)c1ccccc1S2(=O)=O,-29.5,–
CCOC(=O)c1c(C)[nH]c(C)c1S(=O)(=O)N(C)CC(=O)N1CCN(c2ccccc2)CC1,3.46,–
CC(=O)c1cccc(NC(=O)c2nc(-c3ccccc3)n(-c3cccc(C)c3)n2)c1,-0.252,–
CN(C)c1ccc(C=Nc2ccc(/C=C/c3ccnc4ccccc34)cc2)cc1,8.08,–
COC(=O)c1ccc(C2C(C(=O)Nc3ccccc3)=C(C)Nc3nc4ccccc4n32)cc1 (stereo unspecified),1.34,–
CC(NC(=S)Nc1ccc(OC(F)F)cc1)c1ccc(F)cc1 (stereo unspecified),-27.5,–
COc1ccc2c(c1OC)C(=O)N(c1ncn[nH]1)C2,3.12,–
O=C(Nc1ccc(C(=O)NCc2ccccc2Cl)cc1)C1=CSCCO1,–,11.2 µM (active)
COc1ccc(NC(=O)CSc2nnc(-c3nnn(-c4ccc(F)cc4)c3C)o2)cc1,4.5,–
Cc1ccc(-c2nnc(CN3CCN(C)CC3)o2)cc1,-2.44,–
Cc1ccc(N2CC(C(=O)Nc3ccc(N(C)C)cc3)CC2=O)cc1Cl (stereo unspecified),0.738,–
Nc1ccc(N=Nc2ccccc2Cl)c(N)n1,–,3.55 µM (active)
S=C(Nc1ccc(Cl)cc1Cl)N1CCCC1,97.8,–
Cc1ccc(Cc2c(-c3ccco3)nc3ccc(Cl)cn23)cc1,-32,–
COc1ccc(C2CC(c3ccccc3)=NN2C(=O)c2ccc(Cl)c([N+](=O)[O-])c2)cc1 (stereo unspecified),-88.3,–
c1ccc(-c2ccc(OCCN3CCOCC3)cc2)cc1,–,11.2 µM (active)
NS(=O)(=O)c1ccc(NC(=S)N2CCCC2)cc1,-14.7,–
CCN(CCCNC(=O)c1c(C)oc2ncn(CC(C)C)c(=O)c12)Cc1ccccc1,0,–
O=C(COC(=O)C1CC2C=CC1C2)Nc1ccccc1 (stereo unspecified),-10.1,–
COc1ccc(-c2cc(C(F)(F)F)n3nc(-c4ccccc4)cc3n2)cc1OC,-55.7,–
O=C(Nc1ccccn1)C1CCN(S(=O)(=O)c2ccc3c(c2)OCCO3)CC1,47.3,–
Cc1ccc(C(=O)NNC(=O)c2ccc3c(c2)OCCO3)cc1,–,6.31 µM (active)

SMILES,activation [%],Potency
O=C(Nc1ccc(Cl)cc1)Nc1ccc(Oc2cccnc2)nc1,28.1,–
CCn1cc2nc(SCc3ccccc3Cl)n(CCc3ccccc3)c(=O)c2n1,0,–
NS(=O)(=O)c1ccc(Nc2nc(-c3ccccc3)cs2)cc1,–,7.08 µM (active)
COc1ccc(/C=C/c2ccccn2)cc1OC,2.23,–
COc1ccc(Cn2c(C(=O)O)c(CNCCc3cccs3)c3ccc(OC)cc32)cc1,0,–
CSc1ccc(/C=C2\NC(=O)NC2=O)cc1,84.5,–
Cc1ccc(OCCCC(=O)Nc2ccc3c(c2)OCCO3)cc1,22.6,–
COc1cccc(NC(=O)CSc2nnc(-c3cccnc3)o2)c1,-36.4,–
COc1ccc(N(CC(=O)NC(C)(C)C)C(=O)c2ccco2)cc1,1.11,–
CC(=O)Oc1ccc(C(=O)Nc2nccs2)cc1,–,11.2 µM (active)
Cc1ccc(/C=N/NC(=O)Cn2ccc(C(F)(F)F)n2)o1,-2.27,–
N#Cc1ccccc1NC(=O)c1ccc2c(c1)OCO2,–,3.16 µM (active)
Cc1ccc(NC(=O)N2CCC(O)(c3cccnc3)CC2)cc1,18,–
COc1ccccc1-c1cc2nc(C)c(CCC(=O)NC3CCCCC3)c(C)n2n1,-4.32,–
COc1ccc(-c2noc(CSc3nc4ccc(C)cc4[nH]3)n2)cc1,-20.9,–
COC(=O)[C@@H](NC(=O)NCc1cccc(OC)c1)C(C)C,4.02,–
COc1cc2c(=O)c(S(=O)(=O)c3ccc(C(C)C)cc3)cn(Cc3ccccc3C)c2cc1OC,-43.2,–
Brc1cccc(-c2nnn3c2nc(NC2CCCCC2)c2ccccc23)c1,-3.57,–
CSc1nn(Cc2cccc(C)c2)c(N)c1S(=O)(=O)c1ccccc1,-23,–
CCCNC(=O)c1ccc(Cn2c(SCC(N)=O)nc3ccccc3c2=O)cc1,-8.15,–
CCOC(=O)CNc1nc(Cl)nc(Nc2ccccc2)n1,–,15.8 µM (active)
CC1CN(C(=O)c2cc(COc3c(F)cccc3F)on2)CCN1C (stereo unspecified),53.8,–

SMILES,activation [%],Potency
COc1ccc(/C=C/C(=O)Nc2ccc(C34CC5CC(CC(O)(C5)C3)C4)cc2)cc1OC,-26.3,–
O=C(Nc1ccccc1)c1ccc2c(c1)OCO2,–,10 µM (active)
COc1ccc(C2=NN(C(=O)CSc3nc(=O)n4ccc(C)cc4n3)C(c3ccc(C)cc3)C2)cc1 (stereo unspecified),-15.3,–
CC(=O)N1c2ccc(S(=O)(=O)N3CCCCCC3)cc2CC1C(=O)NCc1ccccc1C (stereo unspecified),-1.06,–
Cc1cccc(NC(=O)COc2ccc(Br)cc2C)n1,-19.3,–
Oc1ccc(-c2cccc(-c3ccc(O)cc3)c2)cc1,–,10 µM (active)
COc1cc(CN2CCC(C(N)=O)CC2)ccc1OCc1ccccc1,–,11.2 µM (active)
Cc1c(C)c(C)c(S(=O)(=O)NCCc2ccccn2)c(C)c1C,-0.0453,–
CC1CC(C)CN(c2oc(-c3ccc(OCc4ccc(Cl)cc4)cc3)nc2C#N)C1 (stereo unspecified),7.19,–
CC(C)=C1SC(N2CCN(c3ccc(C)c(Cl)c3)CC2)=NC1=O,-11.5,–
Cc1cc(C)c2nc(N3CCC(C(=O)NCCN4CCOCC4)CC3)sc2c1,32.9,–
O=C(Nc1cccc(Cl)c1N1CCOCC1)c1ccc2c(c1)OCCO2,0.06,–
COc1ccccc1CNc1ccc(-c2nc(-c3ccccc3C)no2)cc1[N+](=O)[O-],3.58,–
CC(C)(C)c1ccc(C(=O)C[n+]2cccc3cc(Cl)ccc32)cc1,-79,–
CCc1nnc(NC(=O)CCC(=O)NCc2ccccc2OC)s1,0.553,–
Cc1nc(COc2cccc(Cl)c2)sc1C(=O)/C=C/N(C)C,86,–
CCCNC(=O)C1CC(=O)N(c2ccc(OCc3ccccc3)cc2)C1 (stereo unspecified),–,3.16 µM (active)
COc1ccc(N=Cc2c(O)[nH]c3ccccc23)cc1OC,–,3.16 µM (active)
COC(=O)c1ccccc1NS(=O)(=O)c1ccc2c(c1)CCCN2C(C)=O,3.64,–
COc1ccc(OCc2n[nH]c(=S)n2N)cc1,2.71,–
COc1ccccc1CNS(=O)(=O)c1cc(Br)cc2c1N(C(C)=O)C(C)C2 (stereo unspecified),-12.5,–
O=C(c1noc2c1CCCC2)N1CCc2ccccc2C1,–,5.62 µM (active)

SMILES,activation [%],Potency
Cc1nc(NC(=O)C23CCC(C)(C(=O)O2)C3(C)C)sc1C (stereo unspecified),0.809,–
CC(C)(C)C1CCC(NC(=O)c2cnn3c2NC(=C2CC2)C=C3C(F)F)CC1 (stereo unspecified),-51.7,–
COc1ccc(Cn2c(=O)n(-c3ccccc3C)c(=O)c3c4c(sc32)CN(C(C)=O)CC4)cc1,-6.11,–
COc1ccc(OCc2cc(C(=O)N3CCCC3)no2)c2ccccc12,64.4,–
N#Cc1ccccc1NC(=O)c1cccc(COc2ccc(Cl)cc2Cl)c1,-15.9,–
Fc1ccccc1COc1cccc2cccnc12,–,7.94 µM (active)
Cc1cccc(C)c1NC(=O)CNC(=O)Cc1ccc(Br)cc1,-3.53,–
CCc1ccc(C(=O)COC(=O)c2ccco2)cc1,55.8,–
CN(CCC#N)c1ccc(C=O)cc1,1.33,–
O=C(COc1ccc(Cl)cc1)NCCC1=CCCCC1,-1.76,–
CCOc1ccc(OCC)c(NS(=O)(=O)c2ccc3[nH]c(=O)ccc3c2)c1,9,–
CCCNC(=O)C1CC(=O)N(c2ccc(OCC(=O)Nc3cccc(C)c3C)cc2)C1 (stereo unspecified),16.9,–
COc1cc(C(=O)Nc2ccc(-n3c(C)nc4ccccc4c3=O)cc2)cc(OC)c1OC,4.37,–
CC(C)C(=O)Nc1nnc(Sc2ccc(N(C)C)cc2)s1,-16.1,–
COc1ccccc1C(=O)NCCn1cc(SCc2ccccc2Cl)c2ccccc21,-56.6,–
COc1ccc(-c2nnc(SCC(=O)Nc3ccccc3C)o2)cc1OC,0,–
CC1(C)CC(=O)c2cc(C(=O)NCc3ccccc3)c(=O)[nH]c2C1,0,–
Cc1ccc(NC(=O)CSCC(=O)NC2CCCCC2)cc1,17.2,–
